Results published in the supplement of paper PMC7669877.
± gives the uncertainty stated by the source.

test system: Candidatus Liberibacter solanacearum in potato hairy roots; assay: relative CLso titer (% of untreated control); higher = less inhibition of bacterial titer; conditions: 10 µM; 72 h
Method: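 Primary screen of ~220 Spectrum collection (MicroSource) compounds at 10 µM (0.1% DMSO) on Candidatus Liberibacter solanacearum-infected potato hairy roots in multi-well plates (Gamborg B-5 medium, vacuum infiltrated, 21 °C, dark, 72 h). CLso titer was measured by qPCR of 16S rDNA normalised to potato RPL2 (2^-ddCq), pairwise-standardised against untreated controls, averaged over two biological replicates and expressed as % of untreated.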

Point of comparison: `C1CCN2C[C@@H]3C[C@@H](CN4CCCC[C@@H]34)[C@H]2C1`, “relative CLso titer” value 93.9 ± 8%. Against it:
- CN(C)CCOC(c1ccccc1)c1ccccc1 — lower, 55.8 ± 26%
- C[C@]12CC[C@@H]3c4ccc(O)cc4CC[C@H]3[C@@H]1CC[C@@H]2O — within error, 126 ± 25%
- CCN(CCCCOC(=O)c1ccc(OC)c(OC)c1)C(C)Cc1ccc(OC)cc1 (stereo not given) — within error, 94.6 ± 34%
- CCOC(=O)[C@H](CCc1ccccc1)N[C@@H](C)C(=O)N(CC(=O)O)C1Cc2ccccc2C1 — within error, 90.7 ± 30%
- CO/N=C(\C(=O)N[C@@H]1C(=O)N2C(C(=O)O)=C(COC(C)=O)CS[C@H]12)c1csc(N)n1 — lower, 68.6 ± 14%
- CNC[C@H](O)c1ccc(O)c(O)c1 — within error, 173 ± 86%
- COc1ccc([C@H]2COc3c(ccc(O)c3OC)C2)c(OC)c1O — lower, 35.5 ± 2.5%
- NCCCC[C@H](N[C@@H](CCc1ccccc1)C(=O)O)C(=O)N1CCC[C@H]1C(=O)O — within error, 105 ± 33%
- CC(C)CCCC(C)N (stereo not given) — within error, 93.3 ± 14%
- CCCCOc1ccc(OCCCN2CCOCC2)cc1 — within error, 106 ± 37%
- CN(C)c1cnccn1 — within error, 120 ± 27%
- CC1=C(/C=C/C(C)=C/C=C/C(C)=C/CO)C(C)(C)CCC1 — higher, 195 ± 25%
- CC(=O)N(O)CCCCCNC(=O)CCC(=O)N(O)CCCCCNC(=O)CCC(=O)N(O)CCCCCN — higher, 210 ± 59%
- O=C(Oc1ccccc1C(=O)O)c1ccccc1O — within error, 124 ± 42%
- Oc1ncnc2[nH]ncc12 — within error, 82.5 ± 30%
- Nc1ncn([C@@H]2O[C@H](CO)[C@@H](O)[C@H]2O)c(=O)n1 — lower, 64.8 ± 5.8%
- CCCCOc1ccc(C(=O)CCN2CCCCC2)cc1 — higher, 156 ± 14%
- CCC[C@@H]1C[C@@H](C(=O)N[C@@H]([C@H]2O[C@H](SC)[C@H](O)[C@@H](O)[C@H]2O)[C@H](C)Cl)N(C)C1 — within error, 80.1 ± 32%
- Nc1ccc(S(=O)(=O)c2ccc(N)cc2)cc1 — within error, 94.3 ± 19%
- CCOc1ccc(Cc2cc([C@@H]3O[C@H](CO)[C@@H](O)[C@H](O)[C@H]3O)ccc2Cl)cc1 — within error, 99 ± 3%
- CN1CCC[C@@H]1CCO[C@](C)(c1ccccc1)c1ccc(Cl)cc1 — lower, 44.3 ± 12%
- Nc1ccn([C@@H]2O[C@H](CO)[C@@H](O)[C@@H]2O)c(=O)n1 — within error, 83.2 ± 46%
- C[n+]1cc2c3c(ccc2c2ccc4cc5c(cc4c21)OCO5)OCO3 — within error, 86.7 ± 34%
- NS(=O)(=O)c1cc(C2(O)NC(=O)c3ccccc32)ccc1Cl (stereo not given) — lower, 58.5 ± 3.2%
- COC(=O)C1=C(C)NC(C)=C(C(=O)OCCN(C)Cc2ccccc2)C1c1cccc([N+](=O)[O-])c1 (stereo not given) — higher, 121 ± 15%
- O=C(O)c1cc(-c2ccc(F)cc2F)ccc1O — within error, 115 ± 58%
- Clc1ccc(CSC(Cn2ccnc2)c2ccc(Cl)cc2Cl)cc1 (stereo not given) — within error, 111 ± 31%
- CCN(CC)C(=S)SSC(=S)N(CC)CC — within error, 82.7 ± 6%
- CCN(CC)CCOc1ccc(C(=C(Cl)c2ccccc2)c2ccccc2)cc1 — lower, 42.7 ± 2.2%
- Clc1ccccc1C(c1ccccc1)(c1ccccc1)n1ccnc1 — lower, 65.3 ± 14%
- O=C(O)CN1C(=O)c2cccc3cccc(c23)C1=O — within error, 145 ± 46%
- CCCN(CCC)C(=O)C(CCC(=O)O)NC(=O)c1ccccc1 (stereo not given) — lower, 52.8 ± 27%
- CC(C)(Sc1cc(C(C)(C)C)c(O)c(C(C)(C)C)c1)Sc1cc(C(C)(C)C)c(O)c(C(C)(C)C)c1 — within error, 102 ± 13%
- Cc1cc(C2CCCCC2)n(O)c(=O)c1 — lower, 44.1 ± 7.6%
- CN(C)CCOC(c1ccccc1)c1ccccc1.Cn1c(=O)c2[nH]c(Cl)nc2n(C)c1=O — within error, 127 ± 74%
- CC(NCCc1ccc(O)cc1)C(O)c1ccc(O)cc1 (stereo not given) — within error, 82.6 ± 20%
- CNC(=C[N+](=O)[O-])NCCSCc1ccc(CN(C)C)o1 — higher, 109 ± 2.3%
- CCCC(C(=O)OCCN(CC)CC)(c1ccccc1)c1ccccc1 — within error, 112 ± 16%
- Cc1cn([C@H]2C[C@H](N=[N+]=[N-])[C@@H](CO)O2)c(=O)[nH]c1=O — lower, 52.6 ± 7.3%
